These results are taken from PubChem BioAssay (NCI).

Test systems include DU-145 prostate; K-562 leukemia; MALME-3M melanoma; MDA-MB-231 breast; RXF 393 renal; SF-268 CNS; SF-295 CNS; SF-539 CNS; UACC-257 melanoma; M14 melanoma.
Holding throughout (assay): NCI-60 one-dose screen, 48 h (100 = growth as untreated, 0 = no growth, -100 = all killed)
Common to all, as to conditions: 10 µM unless noted

This is part of a sample that, as a whole, favours compounds with a hit. Of some 83,000 tested, about 20% had one in any assay.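 Single-dose data. Exposure time 48 hours. Values below 10 considered active.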 Values without a mark were called inactive. The source made the active and inactive calls.

For `CCOC(=O)CCCCCCCCC(=O)OCC`, the growth in the experiment with DU-145 prostate was 108%; in the experiment on K-562 leukemia, 101%; in the experiment on MALME-3M melanoma, 94.4%; with MDA-MB-231 breast, 111%; with RXF 393 renal it was 112%; in the experiment on SF-268 CNS, 97.3%. For the same molecule, the growth in the experiment on SF-295 CNS was 103%; in the experiment on SF-539 CNS, 112%; with UACC-257 melanoma, 101%; in the experiment with M14 melanoma it was 114%.

As for `C#CCCCCCCC[C@@H]1OC(=O)[C@H]([C@@H](C)CC)NC(=O)[C@H]([C@@H](C)CC)NC(=O)CC(=O)[C@@H]1C`, the growth with DU-145 prostate is 106%; with K-562 leukemia, 96.5%; in the experiment with MALME-3M melanoma it was 92.9%; in the experiment with MDA-MB-231 breast it was 89.9%; with RXF 393 renal it was 104%; in the experiment on SF-268 CNS it was 91.9%. Besides, the growth in the experiment on SF-295 CNS is 98.9%; with SF-539 CNS it was 97.5%; in the experiment with UACC-257 melanoma it was 117%; in the experiment on M14 melanoma, 93.9%.

In the case of `CCCCCCCCCCC(C[N+](C)(C)C/C=C/c1ccccc1)C(O)c1ccccc1` (stereo not given), the growth in the experiment with DU-145 prostate is 1.19% (active); in the experiment on K-562 leukemia it was -35.9% (active); in the experiment on MALME-3M melanoma it was -28.6% (active); in the experiment with MDA-MB-231 breast, -55.9% (active); in the experiment on RXF 393 renal, -54.3% (active); in the experiment with SF-268 CNS it was -0.479% (active). The growth with SF-295 CNS was 35.6%; with SF-539 CNS, 40.5%; with UACC-257 melanoma, 21%; in the experiment with M14 melanoma it was 6.02% (active).

Consider `CC1=C(C)C(=O)C(C(C)C2=C(C)C(=O)C(C)=C(C)C2=O)=C(C)C1=O`, for which the growth with DU-145 prostate was 92.7%; with K-562 leukemia it was 37.5%; in the experiment on MALME-3M melanoma it was 119%; in the experiment with MDA-MB-231 breast it was 94.2%; with RXF 393 renal it was 11.3%; in the experiment on SF-268 CNS it was 101%. Besides, the growth in the experiment on SF-295 CNS is 128%; in the experiment with SF-539 CNS it was 81.2%; in the experiment with UACC-257 melanoma it was 92.7%; in the experiment on M14 melanoma, 108%.

`O=C(N/N=C\c1ccc(Cl)cc1)C(=O)N/N=C\c1ccc(Cl)cc1`: the growth is 123% in the experiment with DU-145 prostate; 95.2% with K-562 leukemia; 89.6% with MALME-3M melanoma; 91.3% in the experiment with MDA-MB-231 breast; 118% in the experiment on RXF 393 renal; 120% in the experiment on SF-268 CNS. Besides, the growth in the experiment with SF-295 CNS is 96.8%; with SF-539 CNS it was 99.5%; in the experiment with UACC-257 melanoma, 108%; in the experiment on M14 melanoma, 103%.

As for `CC(O)C(N)=O` (stereo not given), the growth in the experiment with DU-145 prostate was 109%; with K-562 leukemia it was 101%; in the experiment with MALME-3M melanoma it was 105%; with MDA-MB-231 breast, 114%; with RXF 393 renal it was 107%; in the experiment with SF-268 CNS, 103%. Also, the growth with SF-295 CNS was 95%; with SF-539 CNS it was 94.7%; in the experiment on UACC-257 melanoma, 112%; with M14 melanoma, 97.9%.

For `COc1nc(OC)nc(-c2cc(-c3cc(OC)c(OC)c(OC)c3)no2)n1`, the growth with DU-145 prostate was 105%; in the experiment on K-562 leukemia, 95.1%; in the experiment with MALME-3M melanoma, 110%; in the experiment with MDA-MB-231 breast, 90.5%; with RXF 393 renal it was 94.8%; in the experiment with SF-268 CNS it was 100%. Also, the growth is 104% in the experiment on SF-295 CNS, 112% with SF-539 CNS, 99.6% in the experiment with UACC-257 melanoma and 111% in the experiment with M14 melanoma.

On to `COC(=O)[C@@H]1[C@H](O)[C@H](C)[C@H](O)[C@H](C)/C=C\C=C(C)C(=O)Nc2c(C)c(OC(C)=O)c3c(c2O)C(=O)C(C)=C2OCOC(=C23)C(C)=C[C@@](C)(O)[C@H](O)[C@@H](C)[C@H]1OC(C)=O`, for which the growth with DU-145 prostate was 144%; with K-562 leukemia, 145%; with MALME-3M melanoma it was 131%; with MDA-MB-231 breast, 125%; in the experiment with RXF 393 renal, 106%; in the experiment with SF-268 CNS, 108%. Besides, the growth in the experiment with SF-295 CNS is 118%; in the experiment with SF-539 CNS, 101%; in the experiment with UACC-257 melanoma, 106%; in the experiment with M14 melanoma, 107%.

In the case of `Cc1cc2cn3c4ccc(O)cc4nc(N)c3c2cc1C`, the growth with DU-145 prostate was 4.25% (active); in the experiment on K-562 leukemia it was -14.9% (active); in the experiment with MALME-3M melanoma, 39.6%; in the experiment with MDA-MB-231 breast, 27.3%; in the experiment on RXF 393 renal, 41.1%; with SF-268 CNS, 12.9%. In addition, the growth is 1.42% (active) in the experiment with SF-295 CNS, 11.4% with SF-539 CNS, 53.1% in the experiment with UACC-257 melanoma and 4.96% (active) with M14 melanoma.

On to `O=C(O)CS(=O)c1ccc(Cl)cc1` (stereo not given), for which the growth in the experiment on DU-145 prostate is 109%; in the experiment on K-562 leukemia it was 81.8%; in the experiment with MALME-3M melanoma it was 99.8%; in the experiment with MDA-MB-231 breast it was 118%; in the experiment with RXF 393 renal, 103%; with SF-268 CNS it was 109%. Moreover, the growth was 94.9% with SF-295 CNS, 106% with SF-539 CNS, 99.3% in the experiment with UACC-257 melanoma and 102% in the experiment with M14 melanoma.

`COC(=O)c1ccc2[nH]c(O)c(C(=Nc3ccc(N(C)C(=O)CN4CCN(C)CC4)cc3)c3ccc4c(c3)OCO4)c2c1`: the growth is 7.84% (active) with DU-145 prostate; 4.82% (active) with K-562 leukemia; -5.19% (active) in the experiment with MALME-3M melanoma; 12.5% with MDA-MB-231 breast; -56.9% (active) in the experiment on RXF 393 renal; 11.5% with SF-268 CNS. In addition, the growth in the experiment on SF-295 CNS is 27.5%; with SF-539 CNS it was -19% (active); in the experiment with UACC-257 melanoma, 31.5%; in the experiment on M14 melanoma it was 10.5%.

Consider `COc1ccc(/C(=C(\c2ccccc2)[N+](=O)[O-])c2ccc(OCCN3CCCC3)cc2)cc1`, for which the growth is 89.3% with DU-145 prostate; 13.7% in the experiment on K-562 leukemia; -7.32% (active) in the experiment with MALME-3M melanoma; 55% in the experiment with MDA-MB-231 breast; 25% in the experiment on RXF 393 renal; 84.4% in the experiment on SF-268 CNS. The growth with SF-295 CNS was 31.9%; in the experiment on SF-539 CNS, 28.6%; in the experiment on UACC-257 melanoma, -26.1% (active); with M14 melanoma it was -73.4% (active).

With `CCCCCCCCCCCCCCCCNC(=S)N/N=C/c1ccc(OC)cc1`, the growth in the experiment with DU-145 prostate was 104%; in the experiment on K-562 leukemia, 105%; in the experiment on MALME-3M melanoma it was 103%; in the experiment with MDA-MB-231 breast it was 95.1%; in the experiment with RXF 393 renal, 92%; in the experiment on SF-268 CNS it was 107%. Besides, the growth in the experiment on SF-295 CNS was 84.9%; with SF-539 CNS it was 91.7%; with UACC-257 melanoma, 99.3%; in the experiment on M14 melanoma it was 96.1%.
